# Screening data as filed in PubChem.
# ADAM17 inh – ADAM17 inhibition, QFRET primary screen | P78536 | recombinant ADAM17, EDANS/DABCYL FRET peptide cleavage | inhibition, % at 6.95 µM | 370,000 tested, 0.83% active | AID 720648;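 active = inhibition above the mean of compounds lying between control limits plus 3 SD, set per campaign, cut at about 8.5% in these data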;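 note: 0% = DMSO-only wells as the low control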
# ADAM10 inh – ADAM10 inhibition, QFRET primary screen; recombinant ADAM10, EDANS/DABCYL FRET peptide cleavage, 3 h; inhibition, % at 7 µM; 370,000 tested, 0.62% active; AID 720582;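 active = inhibition above a per-campaign cutoff equal to the mean of compounds falling between control-based bounds plus 3 SD, cut at about 20% in these data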;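 note: 0% = DMSO wells while the 100% control is not disclosed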
# FAS-TE inh – blocks the thioesterase domain of human fatty acid synthase | P49327 | recombinant FAS-TE, OMFH fluorogenic substrate, fluorescence endpoint | inhibition, % at 15 µM | 360,000 tested, 0.67% active | AID 602261;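 active = compounds whose normalised, plate-corrected inhibition of enzyme fluorescence in the single-dose primary screen is 50% or more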;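 note: 0% = DMSO with enzyme and 100% = substrate without enzyme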
# proKLK7 act – activates the human kallikrein-7 zymogen; purified proKLK7, EDANS-DABCYL substrate fluorescence; 100% is mature enzyme control, 0% vehicle; AID 652039; activation, % at 7 µM; P49862; 370,000 tested, 0.9% active;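 active = activation above the mean of all tested compounds plus 3 SD, computed per campaign excluding outliers beyond control limits, cut at about 13% in these data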
# GRIN3A LBD mod – NR3A (human) ligand-binding domain modulation; NR3A LBD differential scanning fluorimetry, Tm shift; 0% = protein alone, 100% = glycine-bound protein; Tm shift relative to glycine control, % at 25 µM; 340,000 tested, 2.5% active;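 active = melting temperature shift of at least 10% of the positive control shift, at one fixed dose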
# An asterisk follows results filed as active; . = no result shown. This is a sample that favours compounds with a hit; in the whole collection about 4.6% have one here.
SMILES,ADAM17 inh,ADAM10 inh,FAS-TE inh,proKLK7 act,GRIN3A LBD mod
CC(OC(=O)c1c2c(nc3ccccc13)/C(=C\c1ccc3c(c1)OCO3)CCC2)C(=O)Nc1ccc(S(N)(=O)=O)cc1 (stereo unspecified),.,.,-98,.,22*
O=C(COc1cccc(NC(=O)c2cccs2)c1)c1ccc(F)cc1,2,-3,22,0,13*
O=[N+]([O-])c1ccc2nc(NN=Cc3ccc(O)cc3)sc2c1,3,7,9,0,23*
O=C1NC(=Nc2ccccc2Cl)S/C1=C\c1cc([N+](=O)[O-])ccc1O,2,7,-7,0,20*
C[C@@H]1C[C@@H]2O[C@H]2CCCCC(=O)Cc2cc(O)cc(O)c2C(=O)O1,-4,-11,.,0,.
Cc1cc(N2CCN(C(=O)OC(C)(C)C)C[C@@H]2C)ccc1N1CCN(Cc2ccccc2)[C@@H](C)C1,0,-4,.,0,.
O=C(Nc1cccc(S(=O)(=O)N2CCOCC2)c1)c1cn(-c2ccccc2)nc1-c1ccc(F)cc1,1,13,41,0,22*
COc1cc(S(=O)(=O)N(Cc2ccco2)C2CCCC2)ccc1-n1cnnn1,0,3,17,0,9
Cc1cccc(C)c1NC(=O)CN1N=NC2C(=O)N(c3cccc(Cl)c3)C(=O)C21 (stereo unspecified),0,2,-7,0,18*
COc1ccc2oc(=O)c(-c3csc(Nc4ccc(O)cc4)n3)cc2c1,4,10,2,0,11*
COc1ccc(CN2C(=O)[C@@H]3Cc4c([nH]c5ccccc45)C(C)(C)N3C2=O)cc1,3,16,21,1,12*
O=C(C1=NN(c2ccccc2)C2C(=O)N(c3cccc(Cl)c3)C(=O)C12)c1ccccc1 (stereo unspecified),-5,-12,64*,0,-7
Cc1ccc(Cn2cc(CN(C)S(=O)(=O)c3ccccc3Br)nn2)cc1,-1,2,.,1,.
CN(/N=C/c1cc(Cl)cc(Cl)c1O)C(=S)NC(C)(C)C,-5,-8,26,-3,31*
O=C(N/N=C/c1ccc2c(c1)OCO2)C(=O)Nc1ccccc1Cl,-2,-11,-4,0,14*
CCOc1ccc(-n2nc3ccc(N)cc3n2)cc1,-95,-201,0,7,-8
COC(=O)C[C@@H]1CC[C@H]2[C@@H](COc3ccc(NC(=O)c4ccc(C(F)(F)F)cc4)cc3C(=O)N2C)O1,-1,4,.,0,.
COC(=O)N1CCC[C@H]1c1cccc2[nH]cc(C)c12,-5,-14,.,1,.
Cn1cccc1-c1cc(C(=O)N/N=C/c2cc(Br)ccc2O)[nH]n1,0,4,29,-4,27*
Cc1ccc(-c2c(C(=O)N/N=C/c3c[nH]c4ccccc34)nnn2-c2nonc2N)cc1,3,2,15,-2,26*
Oc1ccc(-c2[nH]ncc2-c2ccc(Br)cc2)c(O)c1,3,11,-133,0,7
Cc1cc(O)c(NC(=S)NC(=O)c2ccc(-c3ccc(Cl)cc3)o2)cc1C,-31,-62,18,-1,30*
COc1ccc(C=O)cc1-c1cc(C(C)=O)c2n(c1=O)CCC2,-1,-3,.,-1,.
COc1cccc(/C=N/NC(=O)N/N=C/c2cccc(OC)c2O)c1O,0,6,2,-3,35*
O=c1c(Cl)c(N/N=C/c2ccc(Cl)cc2)cnn1-c1ccccc1,-7,-30,14,-7,16*
SMILES,ADAM17 inh,ADAM10 inh,FAS-TE inh,proKLK7 act,GRIN3A LBD mod
COc1ccc(C2Nc3ccccc3C(=O)N2NS(=O)(=O)c2ccc(C)cc2)c(OC)c1 (stereo unspecified),-83,-256,6,8,0
O=C(Nc1cccc(S(=O)(=O)C(F)F)c1)c1ccc(S(=O)(=O)N2CCCCC2)cc1,7,17,26,0,-7
O=C1NC(c2ccc(Br)cc2)c2c(-c3ccccc3)n[nH]c21 (stereo unspecified),-1,-11,.,0,.
CC(C)NC(=O)NC(=O)CSc1nnc(COc2ccccc2Cl)o1,1,7,-10,1,0
C=CCN1[C@@H](C)COc2cc(F)ccc2S1(=O)=O,-6,-5,.,0,.
COc1cccc(C(=O)Nc2ccc3c(C)cc(=O)oc3c2)c1,-28,-80,1,1,10
CCOC(=O)CCCNC(=O)OCCCN1CCC2(CCC(c3ccccc3)CC2)C1=O (stereo unspecified),-3,-6,.,0,.
Cc1nnc(NC(=O)C(C)Sc2nnc(-c3ccco3)n2C)s1 (stereo unspecified),0,2,-4,0,-1
FC(F)(F)Oc1cccc(Cn2ccc3ccc(-c4ccc5ccn(Cc6cccc(OC(F)(F)F)c6)c5c4)cc32)c1,-10,-24,.,-1,.
COc1ccc2nc(NC(=O)c3sc4nc(C)cc(C)c4c3N)sc2c1,-17,-37,-2,0,28*
O=C1CC(N(Cc2ccc3c(c2)OCO3)C(=O)Nc2ccc(F)cc2)C(=O)N1c1ccccc1 (stereo unspecified),2,8,3,0,27*
CN(C)/C=C(/C(=O)c1ccccc1)n1cncn1,2,4,-3,0,-1
C[C@H](CO)N1C[C@H](C)[C@H](CN(C)Cc2ccc(Oc3ccccc3)cc2)Oc2ccc(NC(=O)Nc3cccc4ccccc34)cc2CC1=O,-9,-32,23,-3,12*
COc1ccccc1-n1c(Cc2cccc3ccccc23)nnc1SCC(=O)O,0,3,.,0,.
CN1C(=O)C2(Nc3ccccc3-c3nc4ccccc4n32)c2ccccc21 (stereo unspecified),-6,-22,-1,-1,0
O=C(CCC1COc2ccccc2O1)Nc1ccc(Cl)cn1 (stereo unspecified),-2,6,3,0,12*
Cc1cccc(C2(c3cccc(C)c3)CC2C(=O)Nc2ccc([N+](=O)[O-])cc2O)c1 (stereo unspecified),4,19,-16,-1,15*
O=C1CCCC(=O)C1=C1SCCCS1,-3,-3,-8,-1,11*
COc1cccc(CN[C@@H]2CC[C@@]34CCCN3C(=O)CCC[C@H]4C2)c1,-8,-9,.,.,.
Cc1nc(-c2cnn(-c3ccccc3)c2)c2cc(C)oc2n1,-67,-221,6,-1,-2
C=CCn1c(C)cc(C(=O)COC(=O)CNC(=O)c2ccccc2)c1C,-3,-1,-9,0,13*
COC(=O)c1sc(NC(=O)c2cc(-c3ccccc3)nc3ccccc23)c(C#N)c1C,-1,-4,10,0,21*
CC(C)NC(=O)Nc1ccc2c(c1)C(=O)N([C@H](C)CO)C[C@H](C)[C@@H](CN(C)S(=O)(=O)c1cccs1)O2,3,1,-8,-1,0
COc1ccc(C(=O)Nc2ccc(S(=O)(=O)N3CCCC3)cc2)cc1[N+](=O)[O-],1,5,15,-1,41*
O=C(CNc1cccc(F)c1)Nc1cccc(S(=O)(=O)N2CCCCC2)c1,0,2,-4,1,14*
COC(=O)c1cnn(-c2ccc(C)c(C)c2)c1-n1cccc1,-4,-4,9,1,11*
Cc1cccc2cc(CN(Cc3ccc(F)cc3)C(=O)N(C)C)c3nnnn3c12,-6,-6,-72,0,12*
